For 40 molecules, growth results are on record in PubChem BioAssay (NCI).

About 83,000 compounds went through this panel and 20% of them were active in at least one assay; those are over-represented in the sample as a whole.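 The endpoint reported here, percent growth, reads 100 for growth as untreated, 0 for no net growth and -100 for all cells dead.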 Calls of active or inactive are those of the source.

For the assay, the system named is SNB-75 CNS. Kind of assay: NCI-60 one-dose screen, 48 h (100 = growth as untreated, 0 = no growth, -100 = all killed). Particulars: 10 µM unless noted. Here is the method:
Growth inhibition of the SNB-75 human tumor cell line is measured as a screen for anti-cancer activity. Cells are grown in 96 well plates and exposed to the test compound for 48 hours. Compounds are tested at a single concentration, which is 10^-5 M for most compounds. The reported endpoint is percent growth (GI% or GIPRCNT), where numbers from 0 - 100% represent growth inhibition, and numbers from -100% - 0 represent cell death. For example, a value of 40 represents 60% growth inhibition. A value of 0 means no net growth occurred over the course of the experiment. A value of -40 indicates 40% of cells at the beginning of the experiment died by the end of the experiment. A value of -100 means all cells are dead at the end of the experiment.
NCI-60 Human Tumor Cell Lines Screen was performed using the standard one-dose NCI protocol, which is described in more detail at https://dtp.cancer.gov/discovery_development/nci-60/default.htm.
Compounds with GIPRCNT values below 10 were considered active. Activity score was based on GIPRCNT using the following formula: […]
Score is 0 for GIPRCNT values of 100 or above, 50 for GIPRCNT values of 0, and 100 for GIPRCNT values of -100.
For the molecule `CCOC(=O)C(Cc1ccc(N(CCCl)CCCl)cc1)NC(=O)C(CC(C)C)NC(C)=O` (stereo not given), the growth was 41.6% (inactive). With `O=c1[nH]cc(N(CCCl)CCCl)c(=O)[nH]1` the figure was 62.9% (inactive); with `[Cl][Hg][c]1cc(Br)cc(Br)c1`, 21.6% (inactive). In the case of `COP(=O)(OC)C(O)c1ccc(Cl)cc1` (stereo not given), the growth was 89.4% (inactive).

For the molecule `CCCCCCCC[n+]1ccc2ccccc2c1`, the growth is 69.4% (inactive). Consider `Cc1ccc(S(=O)(=O)C(Cl)(Cl)Cl)cc1`, for which the growth is 81.5% (inactive). Next, `O=[N+]([O-])c1ccc(OP(=O)(CCl)N(CCCl)CCCl)cc1` (stereo not given): 77.7% (inactive). Next, `COc1ccc(/C=C\c2cc(OC)c(OC)c(OC)c2)cc1OCC(=O)Nc1nc2ccc(F)cc2s1`: 15.6% (inactive); `COC[C@@H]1C[C@@]2(C)[C@@H](CC[C@@H]3[C@@H]2CC[C@@]2(C)[C@H]3CC[C@]2(C)O)CC1=O`: 90.4% (inactive); `Nc1nc([Se])c2ncn(C3OC(CO)C(O)C3O)c2n1` (stereo not given): 96.7% (inactive).

With `COc1ccc(/C=C\c2cc(OC)c(OC)c(OC)c2)c(NS(=O)(=O)c2ccc(Cl)cc2)c1O`, the growth is 18.9% (inactive). For `C=CC[Se]C(=O)c1ccccc1OC(C)=O`, the growth is -65.1% (active).

As to `CCCCCCCOC(C(=O)OCCN(CC)CC)(c1ccccc1)c1ccccc1`, the growth was 86.1% (inactive).

Consider `CC[C@H](C)[C@H](NC(=O)[C@H]1CCCCN1C)C(=O)N(C)[C@H](CC(=O)c1nc(C(=O)N[C@@H](Cc2ccccc2)C[C@H](C)C(=O)O)cs1)C(C)C`, for which the growth is 49.3% (inactive). For the molecule `CCCCC1(CCC)C(=O)NC(=S)NC1=O`, the growth was 77.5% (inactive). With `CC(=O)OCC1O[C@@H]([S-])C(OC(C)=O)[C@H](OC(C)=O)[C@@H]1OC(C)=O.[Au+].c1ccc(CN2[CH-]N(Cc3ccccc3)C(c3ccccc3)=C2c2ccccc2)cc1` the figure was 40.8% (inactive); with `ClCCN(CCCl)c1ccc(/C=N/Nc2ncnc3nc[nH]c23)cc1`, 72.7% (inactive). Next, `CCn1cnc2c(Nc3cccc(Cl)c3)nc(N[C@@H]3CCCC[C@@H]3N)nc21`: -5.9% (active); `NC1CC2CCCCC2CC1(O)c1ccccc1` (stereo not given): 80.9% (inactive). Consider `COC(=O)[C@H](Cc1ccccc1)NNC(=O)c1csc([C@@H](C[C@H](C(C)C)N(C)C(=O)[C@@H](NC(=O)[C@H]2CCCCN2C)C2CC2)OC(C)=O)n1`, for which the growth was 49.2% (inactive).

As to `O=C(O)C(Cl)(Cl)C(F)(F)F`, the growth was 97.7% (inactive). With `COc1ccc(/C=C\c2cc(OC)c(OC)c(OC)c2)c(NS(=O)(=O)c2ccc(C)cc2)c1O`, the growth was 41.6% (inactive).

For the molecule `N#CC1C(C#N)C2CCC1C1C2N1c1ccccc1` (stereo not given), the growth was 87.1% (inactive). Regarding `CC[C@H](C)[C@H](NC(=O)C12C3C4C1C1C2C3C41NC)C(=O)N(C)[C@H](C[C@@H](OC(C)=O)c1nc(C(=O)N[C@@H](Cc2ccccc2)C[C@H](C)C(=O)OC)cs1)C(C)C` (stereo not given in full), the growth is 31.4% (inactive). Next, `CC[C@]12C=CCN3CC[C@@]4(c5ccc(OC)cc5N(C)[C@H]4[C@@](O)(C(=O)OC)[C@@H]1OC(=O)CCCC[P+](c1ccccc1)(c1ccccc1)c1ccccc1)[C@@H]32`: -12.8% (active); `CC(=O)O[C@H](C[C@H](C(C)C)N(C)C(=O)[C@@H](NC(=O)[C@H]1CCCCN1C)C(C)C)c1cccc(C(=O)N[C@@H](Cc2ccccc2)C[C@H](C)C(=O)O)n1`: 27.6% (inactive); `CCOC(=O)CCC(NC(=O)C(Cc1ccc(N(CCCl)CCCl)cc1)NC=O)C(=O)OCC` (stereo not given): 30.3% (inactive).

Take `CC[C@H](C)[C@H](NC(=O)c1cccn1C)C(=O)N(C)[C@H](C[C@@H](OC(C)=O)c1nc(C(=O)N[C@@H](Cc2ccccc2)C[C@H](C)C(=O)OC)cs1)C(C)C`: the growth is 33.4% (inactive).

For `Cc1ccc(C(=O)NCCCOc2ccc(N3C(N)=NC(N)=NC3(C)C)cc2Cl)cc1S(=O)(=O)F`, the growth is 87.6% (inactive). In the case of `CCOC(=O)[C@@H](C)C[C@H](Cc1ccccc1)NC(=O)c1nc([C@@H](C[C@H](C(C)C)N(C)C(=O)[C@@H](NC(=O)[C@H]2CCCCN2C)C(C)C)OC(C)=O)sc1CCOCc1ccccc1`, the growth was -11.2% (active). With `COc1ccc(C(=O)c2cc(OC)c(OC)c(OC)c2)cc1OC(C)=O` the figure was 40.4% (inactive); with `C[C@@]12CC=C3c4nc(Nc5cccc(O)c5)sc4CC[C@]3(C)[C@H]1CC[C@]1(C)C(=O)CC[C@@H]21`, 37.3% (inactive). Next, `Clc1ccc(CO/N=C(\Cn2ccnc2)c2ccc(Cl)cc2Cl)c(Cl)c1`: 30.4% (inactive); `C/C(=C\c1ccn(-c2ccc(N)c(F)c2)n1)[C@@H]1C[C@@H]2O[C@]2(C)CCC[C@H](C)[C@H](O)[C@@H](C)C(=O)C(C)(C)[C@@H](O)CC(=O)O1`: -16.9% (active). With `COC(C(=O)[C@@H](O)[C@@H](C)O)[C@@H]1Cc2cc3cc(O[C@H]4C[C@@H](O[C@H]5C[C@@H](O)[C@H](O)C(C)O5)[C@H](O)C(C)O4)c(C)c(O)c3c(O)c2C(=O)[C@H]1O[C@H]1C[C@@H](O[C@H]2C[C@@H](O[C@H]3C[C@@H](O)[C@@H](O)C(C)O3)[C@@H](O)C(C)O2)[C@H](O)C(C)O1` (stereo not given in full) the figure was -31.8% (active); with `Cc1ccc(S(=O)(=O)F)cc1C(=O)O`, 76.8% (inactive). For the molecule `CC12CCC3C(CCC4=CC(=O)CCC43CF)C1CCC2=O` (stereo not given), the growth was 90.1% (inactive). With `O=C(N/N=C/c1ccc(N(CCCl)CCCl)cc1)c1cccc2ccccc12` the figure was 76.7% (inactive); with `CC(=O)OC1CCC2C3CCC4=C/C(=N/OC(=O)c5ccc(N(CCCl)CCCl)cc5)CCC4(C)C3CC(C)C12` (stereo not given), 70.5% (inactive); with `COc1ccc(S(=O)(=O)N(Cc2ccc3c(c2)C=CC(C)(C)O3)c2ccccc2)cc1OC`, 83.1% (inactive).
